# Test results taken from the supplement of paper PMC12282887.
# ± gives the standard deviation of the averaged measurements.
# Legend:
# Assay in all cases: promoter activity interaction Z-score (Lux/OD deviation from empty-vector control); higher = stronger promoter induction by the compound
# [1] = test system: E. coli BW25113 acrABp lux reporter
# Method in brief: (§1)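 E. coli BW25113 luxCDABE reporter strains grew at 37°C in 40 µl LB Lennox in 384-well plates, with OD600 and luminescence read every 30 min for 12 h. After integration over 0–8 h for wild type or 1–9 h for deletion strains, wells under 10% of the median growth value were removed. Each score is the Z-transformed residual of growth-normalised luminescence fitted against a control.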
# [2] = test system: E. coli BW25113 marRABp lux reporter
# Method in brief: as §1
# [3] = test system: E. coli BW25113 micFp lux reporter
# Method in brief: as §1
# [4] = test system: E. coli BW25113 ompFp lux reporter
# Method in brief: as §1
# [5] = 0.47 µg/ml, genetic background: wild type
# [6] = 0.47 µg/ml, genetic background: ΔmarA
# [7] = 0.47 µg/ml, genetic background: Δrob
# [8] = 0.47 µg/ml, genetic background: ΔsoxS
# [9] = 0.93 µg/ml, genetic background: wild type
# [10] = 0.93 µg/ml, genetic background: ΔmarA
# [11] = 0.93 µg/ml, genetic background: Δrob
# [12] = 0.93 µg/ml, genetic background: ΔsoxS
# [13] = 1.9 µg/ml, genetic background: wild type
# [14] = 1.9 µg/ml, genetic background: ΔmarA
# [15] = 1.9 µg/ml, genetic background: Δrob
# [16] = 1.9 µg/ml, genetic background: ΔsoxS
# [17] = 3.7 µg/ml, genetic background: wild type
# [18] = 3.7 µg/ml, genetic background: ΔmarA
# [19] = 3.7 µg/ml, genetic background: Δrob
# [20] = 3.7 µg/ml, genetic background: ΔsoxS
compound,measurement,setting,value
CC1(C)S[C@@H]2[C@H](NC(=O)Cc3ccccc3)C(=O)N2[C@H]1C(=O)O [Penicillin G],promoter activity interaction Z-score,[1]; [5],-0.119 ± 0.09
same,promoter activity interaction Z-score,[1]; [6],-0.131 ± 0.52
same,promoter activity interaction Z-score,[1]; [7],0.0104 ± 0.26
same,promoter activity interaction Z-score,[1]; [8],0.211 ± 0.039
same,promoter activity interaction Z-score,[1]; [9],-0.14 ± 0.13
same,promoter activity interaction Z-score,[1]; [10],0.592 ± 0.63
same,promoter activity interaction Z-score,[1]; [11],0.28 ± 0.04
same,promoter activity interaction Z-score,[1]; [12],0.575 ± 0.16
same,promoter activity interaction Z-score,[1]; [13],-0.0936 ± 0.033
same,promoter activity interaction Z-score,[1]; [14],0.128 ± 0.61
same,promoter activity interaction Z-score,[1]; [15],-0.00373 ± 0.015
same,promoter activity interaction Z-score,[1]; [16],0.229 ± 0.28
same,promoter activity interaction Z-score,[1]; [17],0.0671 ± 0.041
same,promoter activity interaction Z-score,[1]; [18],0.328 ± 0.92
same,promoter activity interaction Z-score,[1]; [19],0.156 ± 0.023
same,promoter activity interaction Z-score,[1]; [20],0.14 ± 0.13
same,promoter activity interaction Z-score,[2]; [5],-0.0595 ± 0.01
same,promoter activity interaction Z-score,[2]; [6],-0.219 ± 0.31
same,promoter activity interaction Z-score,[2]; [7],-0.0723 ± 0.22
same,promoter activity interaction Z-score,[2]; [8],0.0424 ± 0.095
same,promoter activity interaction Z-score,[2]; [9],0.124 ± 0.25
same,promoter activity interaction Z-score,[2]; [10],-0.178 ± 0.24
same,promoter activity interaction Z-score,[2]; [11],-0.0814 ± 0.19
same,promoter activity interaction Z-score,[2]; [12],0.103 ± 0.11
same,promoter activity interaction Z-score,[2]; [13],-0.36 ± 0.024
same,promoter activity interaction Z-score,[2]; [14],-0.244 ± 0.026
same,promoter activity interaction Z-score,[2]; [15],-0.221 ± 0.14
same,promoter activity interaction Z-score,[2]; [16],0.0691 ± 0.16
same,promoter activity interaction Z-score,[2]; [17],-0.195 ± 0.22
same,promoter activity interaction Z-score,[2]; [18],-0.122 ± 0.053
same,promoter activity interaction Z-score,[2]; [19],0.035 ± 0.11
same,promoter activity interaction Z-score,[2]; [20],-0.0494 ± 0.053
same,promoter activity interaction Z-score,[3]; [5],-0.185 ± 0.12
same,promoter activity interaction Z-score,[3]; [6],-0.107 ± 0.0057
same,promoter activity interaction Z-score,[3]; [7],-0.126 ± 0.1
same,promoter activity interaction Z-score,[3]; [8],-0.069 ± 0.047
same,promoter activity interaction Z-score,[3]; [9],-0.247 ± 0.14
same,promoter activity interaction Z-score,[3]; [10],-0.0395 ± 0.093
same,promoter activity interaction Z-score,[3]; [11],-0.135 ± 0.1
same,promoter activity interaction Z-score,[3]; [12],0.069 ± 0.064
same,promoter activity interaction Z-score,[3]; [13],-0.228 ± 0.13
same,promoter activity interaction Z-score,[3]; [14],0.0369 ± 0.038
same,promoter activity interaction Z-score,[3]; [15],-0.142 ± 0.026
same,promoter activity interaction Z-score,[3]; [16],0.21 ± 0.0048
same,promoter activity interaction Z-score,[3]; [17],-0.333 ± 0.01
same,promoter activity interaction Z-score,[3]; [18],-0.118 ± 0.043
same,promoter activity interaction Z-score,[3]; [19],-0.11 ± 0.08
same,promoter activity interaction Z-score,[3]; [20],-0.156 ± 0.19
same,promoter activity interaction Z-score,[4]; [5],0.195 ± 0.027
same,promoter activity interaction Z-score,[4]; [6],-0.0479 ± 0.074
same,promoter activity interaction Z-score,[4]; [7],-0.032 ± 0.25
same,promoter activity interaction Z-score,[4]; [8],0.447 ± 0.11
same,promoter activity interaction Z-score,[4]; [9],0.206 ± 0.52
same,promoter activity interaction Z-score,[4]; [10],0.589 ± 0.67
same,promoter activity interaction Z-score,[4]; [11],0.432 ± 0.096
same,promoter activity interaction Z-score,[4]; [12],0.381 ± 0.3
